Bioassay records as filed in PubChem.
Tau fluor cs: Counterscreen qHTS for Inhibitors of Tau Fibril Formation, Fluorescence Polarization; tau K18 P301L Alexa594 fluorescence, heparin fibrillization; hit rate 0.93% among 280,000; Potency, µM (series often up to 57.7 µM), for inactives: at the top dose activity change, negative = decrease; also: potency is read from the fitted curve at half-maximal effect; % is scaled to controls: 0 for no effect and ±100 for the full control effect; nearly all actives have a fitted effect of over 55% in size
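Human K18 P301L tau (15 uM unlabeled plus 0.24 uM Alexa 594-labeled, final) in 100 mM sodium acetate pH 7 was mixed with compound and 20 uM heparin and incubated 6 hr at 37 C.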
TRb-SRC2 inh: qHTS for Inhibitors of the Interaction of Thyroid Hormone Receptor and Steroid Receptor Coregulator 2. Thyroid hormone receptor beta (Homo sapiens), P10828. TRbeta-SRC2 peptide binding, fluorescence polarization; receptor liganded with 1 µM T3. Potency, µM (highest dose often 106 µM), for the others: at the highest dose activity change, negative = inhibition, usual class: inhibitors. hit rate 0.065% among 280,000;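 also: potency is read from the fitted curve at half-maximal effect; plate controls were bound peptide for no effect and peptide without receptor for full effect; nearly all actives have a fitted effect of over 50% in size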
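Polarization signal, normalized between peptide-alone and full complex controls, measured compound effects on T3-liganded human TRb LBD (0.6 uM) binding 20 nM Texas Red SRC2 peptide after 5 hr.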
TR SRC2 fluor cs: Total Fluorescence Counterscreen for Inhibitors of the Interaction of Thyroid Hormone Receptor and Steroid Receptor Coregulator 2; AID 1479, 2009; TRb/SRC2 Texas Red total fluorescence interference; Potency, µM (highest dose often 106 µM), inactives show at the highest dose fluorescence change, negative = quenching; hit rate 0.29% among 280,000; active = well fitted curve in either direction with a large enough effect; inconclusive = small, poorly fitted or top-dose-only effect; also: potency is read from the fitted curve at half-maximal effect; % is scaled to controls: 0 for no effect and ±100 for the full control effect
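Human TRb ligand-binding domain at 0.6 uM with 20 nM Texas Red SRC2 peptide in Tris buffer containing 1 uM T3 and 5% DMSO, incubated with compound 5 h at ambient temperature. Total fluorescence (555/632 nm) calculated as parallel + 2 × perpendicular.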
Tau ThT inhib: qHTS for Inhibitors of Tau Fibril Formation, Thioflavin T Binding; Microtubule-associated protein tau (Homo sapiens), P10636; recombinant tau K18 P301L, heparin-induced fibrillization, ThT fluorescence; Potency, µM (top dose mostly 57.4 µM), for the others: at the highest dose activity, negative = inhibition, actives largely listed as inhibitors; hit rate 2.1% among 270,000; AID 1460, 2008; also: potency is read from the fitted curve at half-maximal effect; % is scaled to controls: 0 for no effect and ±100 for the full control effect; nearly all actives have a fitted effect of over 55% in size
Target sequence (P10636 561-689 P618L limits assumed): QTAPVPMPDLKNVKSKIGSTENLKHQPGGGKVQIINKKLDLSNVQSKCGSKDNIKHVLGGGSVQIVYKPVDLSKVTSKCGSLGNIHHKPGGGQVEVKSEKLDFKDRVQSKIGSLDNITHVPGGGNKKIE
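K18 P301L tau (15 uM + 0.24 uM Alexa 594-tagged), heparin 20 uM, NaOAc pH 7, 6 h 37 C; ThT 30 uM, 1 h RT, ex 450/em 510 nm.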
Tau FP inhib: qHTS for Inhibitors of Tau Fibril Formation, Fluorescence Polarization | hit rate 0.39% among 280,000 | Potency, µM (titrated, usually from 57.7 µM), inactives show at the highest dose activity, negative = inhibition, actives largely listed as inhibitors | Microtubule-associated protein tau (Homo sapiens), P10636 | K18 P301L tau heparin fibrillization, Alexa594 FP, 6 h; also: potency is read from the fitted curve at half-maximal effect; % is scaled to controls: 0 for no effect and ±100 for the full control effect; nearly all actives have a fitted effect of over 55% in size
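Compound effects on tau fibrillization are measured by Alexa 594 fluorescence polarization (ex 555, em 632 nm). K18 P301L tau is used at 15 uM with 0.24 uM labeled tracer, and 20 uM heparin induces aggregation over 6 hr at 37 C.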
Tau fibril TEM: Transmission Electron Microscopy Assay for Inhibitors of Tau Fibrillization; recombinant tau K18 P301L fibrillization, TEM grading; stronger effect = higher value; hit rate 70% among 45; fibril grade (0 = clumped fibrils, 4 = only tiny pieces) (test concentration not listed); AID 1719, 2009; shares compounds with Tau ThT inhib;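 active = compounds whose electron micrographs showed tau fibrils broken into shorter filaments or fragments, graded high on fibril breakup; inconclusive = micrographs gave an unclear fibril picture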
tau fibril sed: Sedimentation Assay for Inhibitors of Tau Fibrillization. shares compounds with Tau ThT inhib. recombinant tau K18 P301L (four-repeat tau fragment), sedimentation SDS-PAGE densitometry. inhibition, % at 100 µM. hit rate 50% among 110. AID 1720, 2009; in the data active = inhibition above about 40%; inconclusive = no clear call, values can overlap the other calls; inactive = below about 18%
* marks the source's active call; other numbers are inactive results; u = inconclusive; x = not tested or not shown; [ ] = dose if it differs, or a comment. Shown are actives, neighbours in structure and some others; about 3% of the full set was active somewhere. Unless noted, calls follow the shape of the dose curve; as a rule, active = well fitted curve in the direction sought with a large enough effect; inconclusive = small, poorly fitted or top-dose-only effect, or another doubt; inactive = no such curve, though single readings can be large; an effect the other way counts as inactive or inconclusive.

SMILES | Tau fluor cs | TRb-SRC2 inh | TR SRC2 fluor cs | Tau ThT inhib | Tau FP inhib | tau fibril sed | others
O=C1[C@H]2[C@H]3[C@H](O)[C@H](O)C/C(=N/OCc4ccccc4)[C@@H]3CC[C@@H]2C(=O)N1c1cccc(Oc2ccccc2)c1 | -7.5%[11.6 µM] | -0.9%[11.2 µM] | -2.4%[11.2 µM] | -2.2%[11.5 µM] | 0.4%[11.6 µM] | x
Cc1ccc(N(C)S(=O)(=O)c2nnc(NC(=O)C3CCCCC3)s2)cc1 | -3.5% | -1.5% | 4.7% | 4.4% | u | 12.0
Cc1ccc(NC(=O)N2CCN(c3ccccn3)CC2)cc1 | -3.3% | -14.7% | -0.4% | u | 0.9% | 18.0
CC(C)(C)c1ccc(NC(=O)N2CCN(c3ccc([N+](=O)[O-])cn3)CC2)cc1 | u | -2.3% | -0.2% | u | u | 15.0
COc1ccc(S(=O)(=O)Nc2cccc(F)c2)cc1C | -15.0% | -10.0%[53 µM] | -1.4%[53 µM] | 0.1% | -4.6% | x
Cc1ccc(CC2CC(=O)N(Cc3ccco3)C2=O)cc1 (configuration not stated) | -0.9% | 1.5% | 3.3% | -19.6% | -10.4% | x
COc1ccc2[nH]c(=O)c(CNc3ccccc3OC)cc2c1 | u | -29.2% | -12.4% | 7.94µM* | 10µM* | 61.0* | Tau fibril TEM=u
Cc1ccc(NCc2cc3cc4c(cc3n(CC(=O)Nc3ccc(C)cc3)c2=O)OCCO4)cc1 | u | 3.5% | 0.7% | -3.5% | 13.9% | 9.0
O=[N+]([O-])c1cc(C(F)(F)F)ccc1NCCCCNS(=O)(=O)c1ccc(Cl)cc1 | u | 3.0% | 0.2% | u | 7.9% | x
